Screening data as filed in PubChem BioAssay.
Only some compounds are listed: those with a hit (about 3.4% of all), similar ones and a draw of the others.
TEAD-YAP inh = TEAD-YAP interaction inhibition. HEK-TIYL cells, TEAD-Gal4/YAP UAS-luciferase luminescence. inhibition, % at 9.12 µM. 640,000 tested, 1.4% active; in the data active = inhibition above about 32%;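 note: 0% = median of test compound wells and 100% = reference inhibitor wells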
GPR151 ag = activates the human receptor GPR151. Q8TDV0. PathHunter beta-arrestin GPR151 cells, luminescence. activation, % at 11.2 µM. 650,000 tested, 1% active. AID 1508602; in the data active = activation above about 4.9%;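 note: 0% = median of compound wells and 100% = cells with positive control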
MITF primary = human MITF inhibition, primary screen; AlphaScreen MITF homodimerization, bead proximity signal; O75030; AID 1259374; inhibition, % at 2.6 µM; 650,000 tested, 0.91% active; in the data active = inhibition above about 50%;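 note: 0% = vehicle wells with protein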
Target sequence (O75030 whole entry, looked up): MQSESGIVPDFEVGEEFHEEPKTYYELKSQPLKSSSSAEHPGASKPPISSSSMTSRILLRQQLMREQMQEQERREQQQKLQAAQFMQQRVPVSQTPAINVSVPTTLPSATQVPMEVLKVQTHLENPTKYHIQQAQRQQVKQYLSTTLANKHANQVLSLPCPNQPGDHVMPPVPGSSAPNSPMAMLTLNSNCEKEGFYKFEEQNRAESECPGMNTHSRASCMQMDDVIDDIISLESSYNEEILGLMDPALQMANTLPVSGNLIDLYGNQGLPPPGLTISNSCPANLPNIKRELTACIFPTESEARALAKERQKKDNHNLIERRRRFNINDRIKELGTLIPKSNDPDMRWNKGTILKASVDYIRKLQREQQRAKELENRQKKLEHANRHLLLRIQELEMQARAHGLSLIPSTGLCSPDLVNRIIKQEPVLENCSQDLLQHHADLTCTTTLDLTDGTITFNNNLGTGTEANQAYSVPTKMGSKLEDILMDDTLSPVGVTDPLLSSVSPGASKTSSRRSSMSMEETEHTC
FBW7 act = activators of human E3 ligase FBW7. normalized activity (activation), % at 26.1 µM. Q969H0. 650,000 tested, 0.13% active. AlphaScreen FBW7–phospho-cyclin E peptide binding, activator screen; in the data active = normalized activity above about 1.9%;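 note: purified mutant Fbw7 with reduced substrate affinity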
Starred values were filed as active, the others as inactive; . = no result shown.

SMILES | TEAD-YAP inh | GPR151 ag | MITF primary | FBW7 act
CN(C)CCNC(=S)Nc1ccc(F)cc1 | 5 | 0 | -24 | 0
O=C(NCc1cccs1)c1cc(S(=O)(=O)N2CCCCC2)ccc1F | -5 | 1 | -3 | 0
N#CC1=C(N)Oc2c(ccc3cccnc23)C1c1ccccc1F (configuration not stated) | 58* | -1 | 2 | -1
O=C(NCc1ccccn1)c1nnc(Cc2ccc(F)cc2)o1 | -29 | 0 | 2 | 0
COc1cc(OC)cc(C(=O)N2CCN(Cc3c[nH]c4ccccc34)CC2)c1 | 7 | -1 | 16 | 0
Nc1ccc(Oc2ccc3c(c2)C(=O)N(Cc2cccnc2)C3=O)cc1 | 35* | 1 | 10 | 0
Cc1nnc(SCC(=O)c2cc(C)n(Cc3cccs3)c2C)s1 | 62* | 1 | 2 | 0
COc1ccc(-c2nnc(SCC(=O)OCC(=O)Nc3ccccc3C#N)o2)cc1 | 67* | 1 | -3 | 0
CNC(=O)c1ccccc1Nc1cc(Nc2ccccn2)ncc1C(F)(F)F | 83* | 0 | -8 | 0
O=S(=O)(Nc1ccc(Br)c2cccnc12)c1ccccc1 | 33* | -2 | 19 | 0
c1cc(Nc2nc(Nc3ccc4c(c3)OCO4)c3[nH]cnc3n2)ncn1 | -27 | 0 | 9 | 27*
O=C(Nc1ccc2oc(-c3ccc(Br)cc3)nc2c1)c1ccc(F)cc1 | 15 | 1 | 7 | 0
COCCCNc1nccn2c(-c3cccc(OC(F)(F)F)c3)cnc12 | 40* | 1 | 20 | -1
CC(=O)CSc1ccc(-c2nc3cc(C)c(C)cc3[nH]2)cn1 | 81* | -1 | -5 | 0
Cc1[nH]n(-c2nc(-c3ccccc3)cs2)c(=O)c1C(c1ccccc1)C(C#N)C(N)=O (configuration not stated) | 59* | 0 | -7 | 0
COc1ccc(N2CCN(C(=O)C(C)Oc3ccccc3)CC2)nn1 (configuration not stated) | -13 | 1 | -8 | 0
Nc1c(C(=O)NCc2ccco2)nnn1-c1ccc2c(c1)OCCO2 | -46 | 0 | -5 | 0
C/C(=N\NC(=O)c1n[nH]c2c1CCCC2)c1ccc(O)cc1 | 24 | -1 | 6 | 0
O=C(NCCc1ccco1)C(=O)NCC1CCCN1S(=O)(=O)c1ccccc1 (configuration not stated) | 32* | 1 | 14 | 0
CCOc1ccc(C(Nc2ccccn2)c2ccc3cccnc3c2O)cc1 (configuration not stated) | 86* | 1 | 27 | -1
CCOC(=O)CSC1=C(C#N)C(c2ccccc2F)CC(=O)N1 (configuration not stated) | 48* | 1 | 14 | 0
O=C(Nc1ccc(O)cc1)c1ccccc1Br | 76* | 0 | -1 | 0
Cc1cccc(Nc2nc3nonc3nc2Nc2ccc(I)cc2)c1C | 13 | 0 | 8 | 0
Cc1nc(C)n(-c2ccc(Nc3nccc(-c4cncc(N5CCOCC5)c4)n3)cc2)n1 | 31 | 2 | 16 | 0
CN(C)c1cccc(Nc2nc(N)c3ncn(-c4ccsc4)c3n2)c1 | 10 | -1 | 9 | 0
SMILES | TEAD-YAP inh | GPR151 ag | MITF primary | FBW7 act
CC(C)Oc1ccc(C(=O)Nc2cccc(F)c2)cc1 | 43* | -7 | 15 | 1
Cc1ccc(NC(=O)CN2C(=O)COc3cc(S(=O)(=O)NC4CCCC4)ccc32)cc1 | 1 | -2 | 6 | 0
COc1ccc(S(=O)(=O)N/N=C(/C)c2ccc(Cl)cc2)cc1 | -6 | 0 | -7 | 0
O=C(Nc1ccc(-c2cn3c4c(nnc3n2)CCCC4)cc1)c1cccnc1 | -2 | 0 | -9 | 0
FC(F)(F)c1cccc(Nc2nc(-n3ccnc3)nc(-n3ccnc3)n2)c1 | -14 | 0 | -13 | 1
COc1ccc(/C(C)=N/Nc2ccc(C(=O)O)cc2)c(OC)c1 | 48* | -1 | 7 | 0
COc1ccc(-n2ncc3c(Nc4cc(C)ccc4C)ncnc32)cc1 | 40* | -2 | -1 | 0
O=C(NCc1ccco1)C1CN(C(=O)c2ccc(F)c(F)c2)C1 | 2 | 1 | -1 | 0
COc1ccccc1CNc1ccccc1SC | 4 | 0 | -17 | 0
COc1ccc(-c2nc(NCCOc3ccccc3)c3ncn(CCN4CCCC4=O)c3n2)cc1 | 34* | -1 | 11 | 0
CC(C)Oc1ccc(Br)cc1C(=O)N/N=C/c1ccco1 | 38* | 1 | -2 | 0
COc1ccc(C(=O)c2sc3nc(C)cc(-c4cccs4)c3c2N)cc1 | -2 | 0 | 2 | 0
CCNC(=O)COC(=O)c1cc(-c2ccco2)nc2ccccc12 | 3 | 0 | 48 | 0
O=C(CCl)NC(C1CCCCC1=O)C(Cl)(Cl)Cl (configuration not stated) | 42* | 0 | -17 | 0
O=C(O)c1cccc(NS(=O)(=O)c2cc(Cl)c(Cl)cc2Cl)c1 | -2 | 0 | 8 | 0
CCOc1ccc(Nc2nc(N3CCOCC3)c3ccccc3n2)cc1 | 23 | 1 | -1 | 0
CNC(=O)c1ccccc1Nc1cc(NC(=O)Cc2ccccc2)ncc1C(F)(F)F | 72* | 3 | -24 | 0
CC(=O)OC1C2CC(C1I)C(C(F)(F)F)(C(F)(F)F)N2 (configuration not stated) | 1 | 0 | 10 | 0
CC(=O)Nc1cccc(-c2cnc(NCCCc3ccccc3)c3nccn23)c1 | 93* | -1 | -2 | 0
CCCCC/C=C\CCCC/C=C\C/C=C\CCCC(=O)O | . | 1 | 12 | .
O=C1CC(c2cccc(Cl)c2)Cc2nc(N3CCOCC3)ncc21 (configuration not stated) | 0 | 0 | -4 | 0
COc1ccc(/C=N/Nc2ccc(C(=O)O)cc2)cc1Br | 45* | -9 | 9 | 0
N=C1C(c2nc3ccccc3[nH]2)=C(O)CN1c1ccc(F)cc1 | -18 | 1 | 3 | 0
COc1ccc(NS(=O)(=O)c2ccc(Cc3ccc(S(=O)(=O)Nc4ccc(OC)cc4OC)cc3)cc2)c(OC)c1 | 37* | 0 | 20 | 1
Cc1cc(C)c(NC(=O)CC2Sc3ccccc3NC2=O)c(Cl)c1 (configuration not stated) | 37* | 1 | 8 | 0
SMILES | TEAD-YAP inh | GPR151 ag | MITF primary | FBW7 act
COc1cc(Nc2nccn3c(-c4cccc(C(C)=O)c4)cnc23)cc(OC)c1OC | 54* | 0 | 20 | 1
FC(F)(F)c1cccc(CNc2nc(Nc3ccccc3)nc3c2ncn3-c2ccsc2)c1 | -2 | 3 | 8 | 0
CCC(O)C1CCN(C(=O)c2cc(COc3ccc4ncccc4c3)on2)CC1 (configuration not stated) | 50* | 1 | -2 | 0
COc1ccc(/C=C2\C(=O)Nc3ccc(Br)cc32)c(OC)c1OC | 53* | 0 | 9 | 0
Nc1nc(C2CC2)c(Sc2sc(N)nc2C2CC2)s1 | 35* | 1 | 7 | 0
O=C(O)c1ccc(-c2cnc3ccc(NC4CCC(O)CC4)nn23)cc1 (configuration not stated) | 0 | 0 | -10 | 0
Fc1cccc(Nc2ncnc3c2c(-c2ccccc2)cn3-c2ccc(Br)cc2)c1 | 1 | -1 | 12 | 0
CCOC(=O)c1c(C)[nH]c(C)c1C(=O)COC(=O)c1ccc2[nH]c(C)c(C)c2c1 | 66* | -1 | -6 | 0
